Results filed as inconclusive are left out. Activity calls are given as the source filed them. The call rests on the fitted dose curve; in most records, active means well fitted curve in the direction sought with a large enough effect; inconclusive means small, poorly fitted or top-dose-only effect, or another doubt; inactive means no such curve, though single readings can be large; an effect the other way counts as inactive or inconclusive.
Columns and labels:
[1] = qHTS of pediatric cancer cell lines to identify multiple opportunities for drug repurposing: Primary screen for Saos-2 cells (AID 1347097); further: nearly all actives have a fitted effect of over 40% in size
Procedure, shortened: (§1)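 500-1,000 cells/well; 5 h pre-incubation 37 °C/5% CO2; compound pinned; 48 h; CellTiter-Glo, 15 min RT; luminescence. MIPE 11-pt from 0.78 nM, NPC 8-pt from 0.59 nM final. Bortezomib 2.3 µM final as positive control.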

[2] = qHTS of pediatric cancer cell lines to identify multiple opportunities for drug repurposing: Primary screen for SK-N-SH cells (AID 1347098); further: nearly all actives have a fitted effect of over 65% in size; further: potency means the concentration at half of the fitted maximal effect
Procedure, shortened: (§2)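 Cells (500-1,000/well) rested 5 h, then received compounds for 48 h; metabolically active cells were measured by CellTiter-Glo luminescence. Final concentrations spanned up to 46 µM (MIPE, 11-point) or 0.59 nM-46 µM (NPC, 8-point) in primary screens, 11-point in follow-ups.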

[3] = qHTS of pediatric cancer cell lines to identify multiple opportunities for drug repurposing: Primary screen for NB1643 cells (AID 1347099); further: nearly all actives have a fitted effect of over 50% in size
Procedure, shortened: as §1

[4] = qHTS of pediatric cancer cell lines to identify multiple opportunities for drug repurposing: Primary screen for LAN-5 cells (AID 1347100)
Procedure, shortened: (§3)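 Viability after 48 h compound treatment at 37C, 500-1,000 cells/well, read as ATP luminescence with CellTiter-Glo. Primary screens used 11-point (MIPE, 0.78 nM-46 µM) or 8-point (NPC, 0.59 nM-46 µM) final concentrations; follow-up screens used 11-point dilutions.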

[5] = qHTS of pediatric cancer cell lines to identify multiple opportunities for drug repurposing: Primary screen for BT-12 cells (AID 1347101); further: nearly all actives have a fitted effect of over 25% in size
Procedure, shortened: as §2

[6] = qHTS of pediatric cancer cell lines to identify multiple opportunities for drug repurposing: Primary screen for Rh18 cells (AID 1347102); further: nearly all actives have a fitted effect of over 65% in size
Procedure, shortened: as §3

[7] = qHTS of pediatric cancer cell lines to identify multiple opportunities for drug repurposing: Primary screen for OHS-50 cells (AID 1347103); further: nearly all actives have a fitted effect of over 40% in size
Procedure, shortened: as §2

[8] = qHTS of pediatric cancer cell lines to identify multiple opportunities for drug repurposing: Primary screen for MG 63 (6-TG R) cells (AID 1347105); further: nearly all actives have a fitted effect of over 50% in size
Procedure, shortened: as §1

[9] = qHTS of pediatric cancer cell lines to identify multiple opportunities for drug repurposing: Primary screen for control Hh wild type fibroblast cells (AID 1347106);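 further: series mostly up to about 46 µM; a drop in luminescence marks cytotoxicity and a rise apparent proliferation; nearly all actives have a fitted effect of over 55% in size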
Procedure, shortened: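 Cells (500-1,000/well) in growth media were settled 5 h at 37 degrees C, then given compounds for 48 h. Viability was read as CellTiter-Glo luminescence. Primary runs used MIPE at 11 points (0.78 nM-46 µM) and NPC at 8 points (0.59 nM-46 µM); follow-ups used 11 points.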

[10] = qHTS of pediatric cancer cell lines to identify multiple opportunities for drug repurposing: Primary screen for Rh41 cells (AID 1347108);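 further: series mostly up to about 46 µM; luminescence drop marks cytotoxic hits; nearly all actives have a fitted effect of over 70% in size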
Procedure, shortened: as §1

[11] = qHTS of pediatric cancer cell lines to identify multiple opportunities for drug repurposing: Primary screen for RD cells (AID 1347104); further: nearly all actives have a fitted effect of over 55% in size
Procedure, shortened: as §1

[12] = qHTS of pediatric cancer cell lines to identify multiple opportunities for drug repurposing: Primary screen for Rh30 cells (AID 1347107); further: series mostly up to about 46 µM; nearly all actives have a fitted effect of over 75% in size
Procedure, shortened: as §3

Measured: Potency

O=C1c2c(O)cccc2Cc2cccc(O)c21
not listed: [11] | [12]
inactive: all other assays above

C[C@@H]1CN(c2c(F)c(F)c3c(=O)c(C(=O)O)cn(C4CC4)c3c2F)C[C@H](C)N1
not listed: [7]
inactive: all other assays above

O=C(O)[C@H](O)c1ccccc1
not listed: [6] | [7] | [11]
inactive: all other assays above

C[C@H]1O[C@H](O[C@H]2[C@H](O)[C@@H](O)[C@@H](O[C@H]3[C@H](O)[C@@H](O)[C@H](O)O[C@@H]3CO)O[C@@H]2CO)[C@H](O)[C@@H](O)[C@@H]1N[C@H]1C=C(CO)[C@@H](O)[C@H](O)[C@H]1O
not listed: [4] | [8]
inactive: all other assays above

CCCc1c(OCCCCc2nn[nH]n2)ccc(C(C)=O)c1O
not listed: [4]
inactive: all other assays above

CC(=O)Oc1c(C)c(C)c2c(c1C)CC[C@@](C)(CCC[C@H](C)CCC[C@H](C)CCCC(C)C)O2
not listed: [11] | [12]
inactive: all other assays above

CCCCN(CCCC)CCCOC(=O)c1ccc(N)cc1
not listed: [4]
inactive: all other assays above

COc1ccc2c(c1)C(=O)N(CCc1ccc(S(=O)(=O)NC(=O)NC3CCCCC3)cc1)C(=O)C2(C)C
not listed: [4]
inactive: all other assays above

CC(C)(O)c1ccccc1CC[C@@H](SCC1(CC(=O)O)CC1)c1cccc(/C=C/c2ccc3ccc(Cl)cc3n2)c1
not listed: [6]
inactive: all other assays above

N[C@@H](CSCCCO)C(=O)O
not listed: [4] | [7] | [11]
inactive: all other assays above

CC(C)(C)C(=O)C(Oc1ccc(Cl)cc1)n1ccnc1 (stereo not drawn)
active: [2] 24.4 µM
not listed: [4] | [7] | [12]
inactive: all other assays above

COc1cc(C(=O)N2CCOCC2)cc(OC)c1OC
not listed: [7]
inactive: all other assays above

CC1(C)S[C@@H]2[C@H](NC(=O)Cc3ccccc3)C(=O)N2[C@H]1C(=O)O (tested in a mixture with another compound)
not listed: [6]
inactive: all other assays above

CC1CC(OC(=O)C(O)c2ccccc2)CC(C)(C)N1C (stereo not drawn)
not listed: [6]
inactive: all other assays above

CCCn1cnc2c1c(=O)n(CCCCC(C)=O)c(=O)n2C
not listed: [4] | [7] | [11]
inactive: all other assays above

COc1ccc2cc1Oc1cc3c(cc1OC)CC[N+](C)(C)[C@H]3Cc1ccc(cc1)Oc1c(OC)c(OC)cc3c1[C@@H](C2)[N+](C)(C)CC3
not listed: [4]
inactive: all other assays above

O=C1O[C@H](CO)[C@@H](O)[C@H](O)[C@H]1O
not listed: [4] | [7] | [11]
inactive: all other assays above

CCOc1ccc2ccccc2c1C(=O)N[C@@H]1C(=O)N2[C@@H]1SC(C)(C)[C@@H]2C(=O)O
not listed: [6]
inactive: all other assays above

C=Cc1c(C)c2cc3[nH]c(cc4nc(cc5nc(cc1[nH]2)C(C)=C5CCC(=O)O)C(CCC(=O)O)=C4C)c(C)c3C=C
not listed: [11] | [12]
inactive: all other assays above

NC(=O)N/N=C/c1ccc([N+](=O)[O-])o1
not listed: [4] | [5] | [6]
inactive: all other assays above

NC(CSCC(=O)O)C(=O)O (stereo not drawn)
not listed: [4] | [6]
inactive: all other assays above

O=C(O)CC(O)C(=O)O (stereo not drawn)
not listed: [2] | [7] | [12]
inactive: all other assays above

— PubChem BioAssay (NCATS)
